The supplement of paper PMC12636033
± gives the standard deviation of the averaged measurements. Over roughly 33,000 sequences, “E-score (rank enrichment, -0.5 to 0.5)” has its median near -0.0068; the highest 2% begin near 0.24. The list comes from a sample in which the highest values are over-represented; it also holds similar and randomly drawn sequences.

Each sequence was assayed on muMax20 (Max(13-93) K31hArg/K57hArg, M65Nle) (assay: PBM 8-mer E-score (E-score (rank enrichment, -0.5 to 0.5)); higher = stronger preferential binding).
Description: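 Protein binding microarray (universal PBM chip covering all 10-mers in fixed probe flanks) with chemically synthesized human Max(13-93) bHLH-LZ analogs (not full-length Max) bearing noncanonical residues (hArg, Tha, Aib, Nle at 65) and aromatic Cys staples. Read-out per 8-mer (and its reverse complement): E-score (rank-based enrichment, -0.5 to 0.5) and Z-score of median probe intensity.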

Sequence	PBM 8-mer E-score
ATCTAGTA	-0.00587 ± 0.017
ACCTACTG	0.118 ± 0.053
AAATTATA	0.173 ± 0.054
AGGCGGAG	-0.00941 ± 0.016
CCCCGAAA	-0.0496 ± 0.15
CGCACGCG	0.171 ± 0.035
AAGATAAC	0.172 ± 0.07
ATAAAGTC	0.239 ± 0.082
CAAACCTA	0.125 ± 0.027
AATCTTGC	-0.066 ± 0.042
CCACGTGC	0.463 ± 0.03
GTACAAAA	0.2859 ± 0.0025
CTACTACA	0.146 ± 0.08
CTAATATC	0.214 ± 0.06
CAATCATC	-0.0452 ± 0.15
AACCCGGA	-0.327 ± 0.033
ATATAGTA	0.281 ± 0.048
CATAATGA	0.0649 ± 0.033
CGAGGGAG	0.0101 ± 0.048
ACGTGTTG	0.299 ± 0.081
ATGGGCGC	-0.129 ± 0.1
AATAGTAA	0.152 ± 0.012
ATAAGGAC	0.0929 ± 0.069
ACATCCGC	-0.188 ± 0.099
AGTGTGCG	-0.149 ± 0.0092

Sequence	PBM 8-mer E-score
ATTAGATG	0.226 ± 0.051
CGTGAAAA	0.213 ± 0.11
ATCGGCAA	-0.18 ± 0.089
GAGTAACA	0.164 ± 0.033
AAAAAGCT	0.272 ± 0.099
TATAAAGA	0.252 ± 0.053
GAACAATA	0.0766 ± 0.03
GATAGTAA	0.0883 ± 0.11
CTTAGACC	-0.135 ± 0.073
AGAAACAC	0.00585 ± 0.032
ACATACAT	0.243 ± 0.029
ACGTGTAC	0.233 ± 0.056
ACCACGCC	-0.112 ± 0.055
AATTACAA	0.209 ± 0.066
AAGCTGAC	-0.16 ± 0.059
CCATAGCA	0.0753 ± 0.09
CAGTATGA	0.138 ± 0.084
GGAACAAA	0.171 ± 0.014
AAAATGGG	-0.088 ± 0.024
CCGAGGAA	0.0622 ± 0.053
ATACCAAG	0.0843 ± 0.073
ATAGAGCC	-0.106 ± 0.093
ATACTTTG	0.107 ± 0.036
CGGATGCC	-0.075 ± 0.079
GAAACAAC	0.00284 ± 0.071

Sequence	PBM 8-mer E-score
TAAGCATA	0.11 ± 0.096
TATATACA	0.178 ± 0.03
ATTATTTC	0.186 ± 0.039
GTAAGGCA	0.203 ± 0.12
CAAAAACC	0.237 ± 0.016
GGTATTTA	0.173 ± 0.045
GATGAATC	0.0791 ± 0.018
ACCACGTA	-0.0417 ± 0.022
ATATATTC	0.201 ± 0.041
CAAATATA	0.162 ± 0.027
ACTACACG	0.149 ± 0.0089
AAATAATC	0.0578 ± 0.046
TGTGCACA	0.221 ± 0.046
CTATAATA	0.165 ± 0.0056
AGTCCTGA	-0.233 ± 0.16
GAAGGTGC	-0.0729 ± 0.043
AAATACAA	0.19 ± 0.018
CCTAGACA	-0.0468 ± 0.14
ACATCGTA	0.101 ± 0.015
CTGTGGTA	0.0865 ± 0.061
GACAACAA	0.125 ± 0.046
CATGATTC	0.0292 ± 0.013
AACATAAA	0.168 ± 0.035
CAGGCGCC	-0.0488 ± 0.0079
ACGGCACC	-0.104 ± 0.13

Sequence	PBM 8-mer E-score
AAATCGAG	0.0488 ± 0.046
GAAGAGTC	0.089 ± 0.11
ACGTGCTA	0.278 ± 0.041
CTTTTCAC	0.311 ± 0.078
CCCGTGTC	-0.147 ± 0.032
CCTGTACA	0.0242 ± 0.16
GTACCATA	0.0347 ± 0.038
CCCATTAA	-0.0202 ± 0.017
AATAGGGA	0.142 ± 0.022
ATCGGACG	-0.0422 ± 0.092
CACATGCG	0.172 ± 0.11
TGCATGCA	0.0968 ± 0.12
ACATGCGG	0.00547 ± 0.099
GAAGCCGC	-0.115 ± 0.058
TAGACTCA	-0.163 ± 0.0053
AAATGTAT	0.241 ± 0.013
ATATATGA	0.218 ± 0.069
CGTAAATA	0.0359 ± 0.08
GAGCCAAC	-0.0474 ± 0.026
GGGTGGTA	-0.00184 ± 0.074
ATATAACG	0.269 ± 0.044
ATACTTTA	0.279 ± 0.0074
AATGCTAA	0.12 ± 0.033
ATAGTAAA	0.262 ± 0.012
ACATATAG	0.0848 ± 0.12

Sequence	PBM 8-mer E-score
TATATTAA	0.179 ± 0.025
CTGTGATA	-0.0301 ± 0.17
ATGGGCGG	0.009 ± 0.039
ATACTAAA	0.242 ± 0.038
ACAAAAAA	0.249 ± 0.033
AATAAATA	0.245 ± 0.06
AGCGTTTG	-0.169 ± 0.14
ACATGAGT	0.0854 ± 0.027
AGGGGAAG	-0.0693 ± 0.071
AATATTCG	0.134 ± 0.0048
AAAAAATA	0.271 ± 0.019
GCTGTATA	0.192 ± 0.026
GAATGTAA	0.0967 ± 0.041
AGATTGCT	-0.0246 ± 0.009
GCCTACGC	-0.109 ± 0.09
CTCCAAGC	-0.018 ± 0.00052
ATGATTAC	0.149 ± 0.044
CCCAGAGC	-0.115 ± 0.017
CCTAGTAC	0.0875 ± 0.082
AGATTATG	0.00982 ± 0.022
TCAAGAAA	0.103 ± 0.021
ACTTTGAT	0.142 ± 0.062
AGAAATAC	0.0602 ± 0.05
GTGGGCAA	0.0632 ± 0.065
ACATGTCG	0.189 ± 0.086

Sequence	PBM 8-mer E-score
AATAAATG	0.278 ± 0.018
ACATTAAC	0.175 ± 0.0064
GATTAGAA	0.0438 ± 0.032
AATTGGCC	-0.0791 ± 0.05
ACGCCTCG	-0.092 ± 0.092
TACTTCTA	0.272 ± 0.091
GCTAGAGC	-0.122 ± 0.12
ATTATGTG	0.164 ± 0.049
CTTTTTTC	0.127 ± 0.031
GCACTTGA	-0.0604 ± 0.011
ATGTAATG	0.2252 ± 0.0016
ATTAAAAC	0.269 ± 0.022
ATTGTAAG	0.16 ± 0.042
AACTGTAG	-0.00575 ± 0.073
GCCCCTAA	-0.0669 ± 0.16
CGTATCTA	-0.0745 ± 0.11
ATAATAAC	0.315 ± 0.034
AGCACGCA	0.00177 ± 0.16
ATAATATG	0.169 ± 0.035
ACAATGCG	0.0438 ± 0.031
GCTAATCA	-0.0154 ± 0.012
CGCCGACC	-0.14 ± 0.057
ACATATCG	0.046 ± 0.074
CATGTGTA	0.332 ± 0.054
AAATGTAC	0.238 ± 0.048

Sequence	PBM 8-mer E-score
AGAAACCC	0.0541 ± 0.034
CTTTATTC	0.0219 ± 0.12
AACAATAC	0.319 ± 0.063
AAGACACT	0.186 ± 0.0044
CATGCAAC	0.327 ± 0.012
TGGTACAA	0.253 ± 0.084
ATCACGTG	0.445 ± 0.064
TATGGAAA	0.148 ± 0.034
ACAAAAAC	0.178 ± 0.055
CAGTGCAG	-0.189 ± 0.011
ATCAATTG	0.262 ± 0.073
TATTAACA	0.128 ± 0.13
AAACGTGT	0.169 ± 0.1
CCCACGCC	-0.00197 ± 0.078
ACTACAAC	0.268 ± 0.024
AATTATAT	0.147 ± 0.044
GCACGTAC	-0.051 ± 0.064
GATCCGAA	-0.13 ± 0.057
CCGTAGTC	-0.131 ± 0.045
CCCACCCA	0.269 ± 0.099
CTAAGTGC	-0.0257 ± 0.067
GTTAGAAC	-0.0507 ± 0.042
